Data on 40 sequences can be found in the OligoGym collection.
Further: reference of the scale not given here.

The first test deals with KRTAP13-2. Description: pooled miR-30 sensor sort-seq; sequence = guide strand. The settings on record: shRNA.
TCCAGATCCATAGCCGAGGGAA: the sensor-assay potency score (higher = more potent) was -1.28. On the same count and under the same terms, the result for TAGGCTGGTCTGTAACAAGGAG reads -0.634; that for ACAGCTTCCATAACCCAGGGAT, -0.532. The same measure, in the same setting: the result for TGGTCTGTAACAAGGAGACTGG reads -0.828; that for TAGGACGTCTGGCAGCTGGTGG, -1.01; that for TAGAGACCCAGAGTAAGTCGTC, 0.623. Still for that read-out and setting: the result for TCCACATAGGACGTCTGGCAGC reads -2.1; that for TAACCCAGGGATCTGACACCAC, -0.823.

Another test addresses KRTAP4-5. The test is described as above. Conditions: shRNA.
Sequence TGGTCTGGCAGCAGCAGGGGCG gave a sensor-assay potency score (higher = more potent) of -1.72.

In turn, TAACATATTTTAATGAATGTGA gave a sensor-assay potency score (higher = more potent) of -0.0651.

Consider TGCTCAGAGCTGACAGAGCCAC, for which the sensor-assay potency score (higher = more potent) was -1.57. With ATGAATGTGATTGTCTGTCATT, the sensor-assay potency score (higher = more potent) is -1.58.

TTTAATGAATGTGATTGTCTGT displayed a sensor-assay potency score (higher = more potent) of 0.174. The same measure, in the same setting: for TTATATGAGATCATCACAGTTA the value was 0.439. The same measure, in the same setting: for TGGTAGCACACAGACTGGCAGC the value was -1.41; for TTAATGAATGTGATTGTCTGTC, 0.0544; for ATTCACAGCAATAGGGGCGGCA, -0.786. On the same count and under the same terms, for TGGATTCACAGCAATAGGGGCG the value was -0.512; for TGGAGATGCAGCAGCTAGGGTG, -1.53. Sequence TAGGGTGGCAGCAGGTGGGCTG gave a sensor-assay potency score (higher = more potent) of -0.712.

The target of a further test is KRTAP4-7. The test is described as above. The settings on record: shRNA.
Sequence TCAGTGACAAAACTGGTCCTGC showed a sensor-assay potency score (higher = more potent) of 0.367.

Consider TAGGGTGGCAGCAGGTCGTCTC, for which the sensor-assay potency score (higher = more potent) was -0.549. The same measure, in the same setting: the result for CAGCAGGTCGTCTCACAGCAGC reads -2.76; that for TATTGAATGACATCAACCCCAC, -0.0813. The same measure, in the same setting: the result for TGGAGATGCAGCACCTAGGGTG reads -0.36; that for CTGGACACACAACAGCTGGGGC, -1.77.

Regarding TGGTCAGAGCACACGGAGCCAC, the sensor-assay potency score (higher = more potent) was -1.43. Still for that read-out and setting: for CAGCTGGACACACAACAGCTGG the value was -1.96; for TAGCAGGTGGTCCTGCAACAGG, -1.7; for CAGGTGGTCTGACAGCAGCTGG, -2.02. Still for that read-out and setting: the result for TGGTCTGACAGCAGCTGGGGCG reads -1.46; that for TGACAGAGGACTTGGCCGCAGC, -1.09; that for TTGCAGCAGCTGGACATACAGC, -1.51. Still for that read-out and setting: for TCTGACAGCAGCTGGGGCGGCA the value was -1.19; for AGCTGGACACACAACAGCTGGG, -1.49.

The next test addresses KRTAP5-8. The description is as above. Conditions: shRNA.
For ATGGGCACACAGCAGCTAGAGC, the sensor-assay potency score (higher = more potent) is -1.84. Same read-out and setting: for TTACAACAGCTGGACTGGGAAC the value was -1.86; for ACAGGAGCCACAGTCCCCCTTG, -0.958. In turn, AGCAGCTAGAGCCACATCCCCC registered a sensor-assay potency score (higher = more potent) of -1.72. Still for that read-out and setting: the result for TGAGGAGCAACAGCAGGGCTTA reads -1.48.
